The structures appear in SMILES notation. Results filed as inconclusive are left out. The source made the active and inactive calls. Unless noted, the call rests on the fitted dose curve; in most records, active means well fitted curve in the direction sought with a large enough effect; inconclusive means small, poorly fitted or top-dose-only effect, or another doubt; inactive means no such curve, though single readings can be large; an effect the other way counts as inactive or inconclusive.

Experiment [1] deals with Zika virus NS2B-NS3 protease. The experiment is described as follows: Primary screen GU AMC qHTS for Zika virus inhibitors (AID 1347154).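 Further: 0% = no-inhibitor control and -100% = no-enzyme control; nearly all actives have a fitted effect of over 70% in size.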 The method, boiled down: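 Fluorogenic AMC-substrate cleavage by noncovalent NS2B-NS3 protease complex (25 nM, pH 8.0 Tris buffer with Tween 20) followed for 15 minutes at room temperature (~20% conversion). Percent inhibition from ex340/em450 signal change, fitted by 4-parameter Hill equation.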

A short description of experiment [2]: Primary qHTS for small molecule stabilizers of the endoplasmic reticulum resident proteome: Secreted ER Calcium Modulated Protein (SERCaMP) assay (AID 1508630). Further: on the % scale 0 is the no-effect control and ±100 the full control effect. In short, it runs like this: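 The SH-SY5Y reporter protocol was run at 3 concentrations up to 38.3 uM (primary) or 11 concentrations (follow-up): 16 h compound, 100 nM thapsigargin for 4 h, then extracellular luciferase luminescence.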

Experiment [3] concerns the target Cytochrome P450 2D6 (Homo sapiens) (UniProt P10635). Nature of the experiment: Cytochrome P450 family 2 subfamily D member 6 (CYP2D6) small molecule antagonists: luciferase biochemical (cell-free) qHTS assay (AID 1645840; active means well fitted curve in the direction sought with a large enough effect in the repeat runs; an effect the other way counts as inactive or inconclusive; further: on the % scale 0 is the no-effect control and ±100 the full control effect; nearly all actives have a fitted effect of over 55% in size). In short, it runs like this: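 P450-Glo CYP2D6 system: proluciferin substrate converted by enzyme to luciferin, read by luminescence proportional to activity. Enzyme-substrate mix with compound 10 min at room temperature, then NADPH regeneration 1 h before detection reagent.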
A general note: Quantitative high-throughput screening tests each substance at several concentrations.

Experiment [4] addresses Cytochrome P450 2C9 (Homo sapiens) (UniProt P11712). Nature of the experiment: Cytochrome P450 family 2 subfamily C member 9 (CYP2C9) small molecule antagonists: luciferase biochemical (cell-free) qHTS assay (AID 1645842; active means well fitted curve in the direction sought with a large enough effect in the repeat runs; an effect the other way counts as inactive or inconclusive; further: on the % scale 0 is the no-effect control and ±100 the full control effect; nearly all actives have a fitted effect of over 55% in size). The method, boiled down:
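P450-Glo CYP2C9 system: proluciferin substrate with enzyme in mix containing 0.4% BSA, 10 min at room temperature, then NADPH regeneration solution added and incubated 1 h at 37C. Detection reagent stopped reaction; luminescence read after 20 min as RLU.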

Experiment [5] is described as follows: Primary qHTS for inhibitors of nuclear receptor binding SET domain protein 2 (NSD2) in an isogenic RCH-ACV NSD2 p.E1099K mutant (9B) (AID 1645876). Further: potency means the concentration at half of the fitted maximal effect; nearly all actives have a fitted effect of over 70% in size.
Experiment [6] is described as follows: Primary qHTS for inhibitors of nuclear receptor binding SET domain protein 2 (NSD2) in an RCH-ACV wild type WT cells (2C) (AID 1645877). Further: potency means the concentration at half of the fitted maximal effect; nearly all actives have a fitted effect of over 70% in size.
A short description of experiment [7]: qHTS assay to identify inhibitors of the type 1 interferon - major histocompatibility complex class I in skeletal muscle: Counter screen cell viability and HiBit confirmation (AID 1347412). Further: nearly all actives have a fitted effect of over 60% in size. Further: potency means the concentration at half of the fitted maximal effect. On activity change, negative = inhibition: on the % scale 0 is the no-effect control and ±100 the full control effect. The note with it: iHSKM muscle cells + IFN-b, HiBiT or CellTiter-Glo, 24 h. The method, boiled down:
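Myoblasts (C25cl48, HLA-B HiBiT) seeded in medium without dexamethasone, IFN-b 4 ng/ml added except unstimulated columns; 1 hr later compounds pinned (12-pt 1:3, top 46 uM final). Incubated 24 hrs, lysed 10 min, luminescence measured.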

A short description of experiment [8]: Validation of Assay for Modulators of Lamin A Splicing (AID 1459; active means well fitted curve in the direction sought with a large enough effect in the signal ratio; the % refers to the signal ratio;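 further: cells exposed to compound for two days before reading; 0% is about no effect; ratio rise marks activators and ratio drop marks inhibitors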). In short, it runs like this:
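Splicing correction is reported by an EGFP-containing lamin A minigene in stably transfected S3 HeLa cells, while DsRed2 controls for viability and nonspecific signal. Cells are exposed to compounds for 48 hrs before the GFP over RFP ratio is taken.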

The nature of experiment [9]: qHTS Assay for Lipid Storage Modulators (AID 1519; calls by dose curve). The following applies: Drosophila S3 cells, BODIPY lipid droplet/cell ratio, laser cytometry, cells loaded with oleic acid. In short, it runs like this:
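Cells seeded at 5,000 per well were treated with compounds over a concentration series and loaded with oleic acid (400 uM, as added). Lipid droplet fluorescence (488 nm excitation, 500-530 nm channel) was read by laser-scanning cytometry and normalized to 20 uM Triacsin C.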

The nature of experiment [10]: Counterscreen for APE1 Inhibitors: Fluorescent Dye Displacement Validation Assay (AID 1707).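 Further: plate controls were ThO with dsDNA and no compound for no effect and ThO without dsDNA for full effect.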 The method, boiled down:
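Endpoint fluorescence read at 480 nm excitation / 540 nm emission; DNA-binding compounds lower signal by displacing 250 nM Thiazole Orange from 50 nM dsDNA containing a tetrahydrofuran abasic site, Tris-HCl pH7.5 buffer with NaCl and MgCl2.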
On the technique in general: The purpose of a counterscreen is to sort out artefacts and off-target activity.

Experiment [11] addresses Endonuclease 4 (Escherichia coli (strain K12)) (UniProt P0A6C1). Nature of the experiment: Counterscreen for APE1 Inhibitors: qHTS Validation Assay for Inhibitors of Endonuclease IV (AID 1708). Further: on the % scale 0 is the no-effect control and ±100 the full control effect. The method, boiled down: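 Incision of a double-stranded 50 nM TAMRA/BHQ-2 abasic substrate was followed kinetically (525/598 nm, reads every 60 s) after 15 min enzyme–compound preincubation with 2 nM EndoIV in pH 7.5 Tris buffer with MgCl2, DTT and Tween-20; concentration-response format.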

Experiment [12] in a line: qHTS for differential inhibitors of proliferation of Plasmodium falciparum line 7G8 (AID 1815).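 Further: parasite growth measured after three days of incubation; plate controls were vehicle wells for no effect and reference inhibitor wells for full effect.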
Experiment [13] can be described thus: qHTS for differential inhibitors of proliferation of Plasmodium falciparum line GB4 (AID 1816).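 Further: parasite growth measured after 72 h incubation; 0% = vehicle DMSO and -100% = reference inhibitor.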 The note with it: Potency: Plasmodium falciparum GB4 proliferation inhibition.
Experiment [14] can be described thus: qHTS for differential inhibitors of proliferation of Plasmodium falciparum line 3D7 (AID 1876).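 Further: parasite growth measured after three days of culture; 0% = vehicle wells and -100% = reference inhibitor wells.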
The nature of experiment [15]: qHTS for differential inhibitors of proliferation of Plasmodium falciparum line D10 (AID 1877).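 Further: parasites grown with compound for 72 h before DNA staining; plate controls were vehicle wells for no effect and reference inhibitor wells for full effect.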
Experiment [16] is described as follows: qHTS for differential inhibitors of proliferation of Plasmodium falciparum line Dd2 (AID 1882).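 Further: plate controls were DMSO vehicle for no effect and 0.29 µM artemisinin for full effect; nearly all actives have a fitted effect of over 65% in size.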 The following applies: Potency: Plasmodium falciparum Dd2 proliferation inhibition. In short, it runs like this:
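SYBR Green DNA fluorescence (ex 485, em 535 nm) after overnight lysis quantifies parasite growth; compound exposure lasted 72 h at 37 C on infected red cells at 2.5% hematocrit, 0.3% parasitemia (final). Artemisinin 0.29 uM and vehicle wells define normalization.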

Experiment [17] can be described thus: qHTS for differential inhibitors of proliferation of Plasmodium falciparum line W2 (AID 1883).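 Further: parasites grown with compound for 72 h before lysis and staining; 0% = vehicle wells and -100% = control inhibitor wells.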 The following applies: Potency: Plasmodium falciparum W2 proliferation inhibition.
Experiment [18] can be described thus: qHTS for differential inhibitors of proliferation of Plasmodium falciparum line HB3 (AID 1886).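 Further: parasites grown with compound for 72 h before SYBR Green readout; plate controls were vehicle for no effect and reference inhibitor for full effect.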 The note with it: Potency: Plasmodium falciparum HB3 proliferation inhibition.
Experiment [19] can be described thus: qHTS Assay for Modulators of Human Peripheral Myelin Protein 22 (PMP22) Expression/Activity (AID 1967; active means well fitted curve in the direction sought with a large enough effect in the signal ratio; the % refers to the signal ratio;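 further: 0% = untreated cells and 100% end not stated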). The method, boiled down: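 Quantitative HTS in a mouse Schwann cell line expressing dual click beetle luciferases: Pmp22 promoter (green) and control EF-alpha promoter (red). After 24h treatment, corrected green/red signal ratio gave %Activity relative to untreated cells.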

Experiment [20] concerns the target Ferritin light chain (Equus caballus) (UniProt P02791). The experiment is described as follows: qHTS Validation Assay for Identification of Novel General Anesthetics (AID 2323). Further: on the % scale 0 is the no-effect control and ±100 the full control effect. In short, it runs like this: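 Apoferritin from horse spleen (10 uM) was mixed with 1-aminoanthracene at 50% saturation in PBS, then compounds were added. After 10 min at room temperature, fluorescence was read (ex 380 nm, em 535 nm) and normalized to free-probe and complex controls.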

Experiment [21] addresses ATP-dependent DNA helicase Q1 (Homo sapiens) (UniProt P46063). The experiment is described as follows: qHTS Validation Assay for Inhibitors of RecQ-Like Dna Helicase 1 (RECQ1) (AID 2353).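 Further: plate controls were DMSO vehicle for no effect and enzyme-free control for full effect.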 The method, boiled down:
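RECQ1T1 50 nM; forked duplex (20 bp + 30-nt ss tails) 200 nM, ATP 2 mM final; pH 8.0, 2 mM MgCl2, 2.5 ug/ml poly(dI-dC); 15 min compound preincubation; discontinuous kinetic read over 2 h at RT.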

The target in experiment [22] is RecQ-like DNA helicase BLM (Homo sapiens) (UniProt P54132). Nature of the experiment: qHTS Validation Assay for Inhibitors of Bloom's syndrome helicase (BLM) (AID 2364).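 Further: plate controls were DMSO vehicle for no effect and enzyme-free control for full effect.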 In short, it runs like this: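 Forked 20-bp duplex substrate (200 nM, TAMRA/BHQ-2) plus 2 mM ATP added after 15 min compound preincubation with 50 nM enzyme, pH 8.0, poly(dI-dC) 2.5 ug/ml. Strand separation followed by fluorescence (525/598 nm) over 2 h, normalized to enzyme-free and DMSO controls.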
Sequence of RecQ-like DNA helicase BLM (Homo sapiens) (P54132 whole entry, looked up): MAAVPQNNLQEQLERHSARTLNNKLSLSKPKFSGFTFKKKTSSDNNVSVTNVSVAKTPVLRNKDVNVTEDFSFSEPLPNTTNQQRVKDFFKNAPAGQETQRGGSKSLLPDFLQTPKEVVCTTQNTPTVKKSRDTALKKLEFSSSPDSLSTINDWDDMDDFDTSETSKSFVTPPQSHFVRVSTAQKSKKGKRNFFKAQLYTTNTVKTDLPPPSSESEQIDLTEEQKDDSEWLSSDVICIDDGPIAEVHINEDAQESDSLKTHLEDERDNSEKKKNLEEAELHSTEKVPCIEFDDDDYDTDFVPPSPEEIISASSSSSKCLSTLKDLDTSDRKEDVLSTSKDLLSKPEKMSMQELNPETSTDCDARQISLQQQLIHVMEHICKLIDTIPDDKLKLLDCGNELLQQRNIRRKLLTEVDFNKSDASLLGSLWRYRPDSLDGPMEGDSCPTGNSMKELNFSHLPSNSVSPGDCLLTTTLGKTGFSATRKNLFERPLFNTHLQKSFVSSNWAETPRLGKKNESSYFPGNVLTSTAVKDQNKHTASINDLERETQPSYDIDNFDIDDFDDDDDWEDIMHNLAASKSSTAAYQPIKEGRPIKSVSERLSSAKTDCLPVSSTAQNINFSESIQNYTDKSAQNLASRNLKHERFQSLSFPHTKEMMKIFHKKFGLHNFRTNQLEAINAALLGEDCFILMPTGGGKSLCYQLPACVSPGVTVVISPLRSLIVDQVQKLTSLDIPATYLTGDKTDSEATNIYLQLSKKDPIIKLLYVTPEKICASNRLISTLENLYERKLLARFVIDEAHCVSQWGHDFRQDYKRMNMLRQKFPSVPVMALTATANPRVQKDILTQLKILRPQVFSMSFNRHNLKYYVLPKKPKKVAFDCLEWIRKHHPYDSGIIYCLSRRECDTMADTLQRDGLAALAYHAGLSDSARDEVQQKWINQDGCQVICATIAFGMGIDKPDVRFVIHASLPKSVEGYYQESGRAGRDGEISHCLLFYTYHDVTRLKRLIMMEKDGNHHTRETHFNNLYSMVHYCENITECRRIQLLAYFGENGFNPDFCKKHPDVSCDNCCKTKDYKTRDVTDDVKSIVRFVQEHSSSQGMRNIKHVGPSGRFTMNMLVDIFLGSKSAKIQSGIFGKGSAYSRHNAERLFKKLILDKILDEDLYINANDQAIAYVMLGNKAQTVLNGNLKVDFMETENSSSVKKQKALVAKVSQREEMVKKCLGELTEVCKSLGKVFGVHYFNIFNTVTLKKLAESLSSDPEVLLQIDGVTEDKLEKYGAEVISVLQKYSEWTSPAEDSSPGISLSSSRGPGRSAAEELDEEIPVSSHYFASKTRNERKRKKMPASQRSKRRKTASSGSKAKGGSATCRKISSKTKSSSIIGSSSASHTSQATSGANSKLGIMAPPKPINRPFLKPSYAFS

The nature of experiment [23]: Validation screen for small molecules that induce DNA re-replication in MCF 10A normal breast cells (AID 463097). Further: 0% is about no effect; nearly all actives have a fitted effect of over 60% in size. The method, boiled down: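 DNA re-replication was detected as a rise in nuclei with elevated Hoechst fluorescence after a 48 hr compound exposure of MCF 10A cells at 37 C.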
The nature of experiment [24]: Quantitative high throughput screen for delayed death inhibitors of the malarial parasite plastid, 96 hour incubation (AID 488745). Further: on the % scale 0 is the no-effect control and ±100 the full control effect; nearly all actives have a fitted effect of over 70% in size. In short, it runs like this: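 Decreased firefly luciferase luminescence indicates inhibited growth of reporter-integrated P. falciparum after two generations (96 h, 37 C, 5% CO2). Infected erythrocytes at 0.1% parasitemia, 2% hematocrit, in Albumax-supplemented RPMI 1640.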

Experiment [25] in a line: Quantitative high throughput screen for delayed death inhibitors of the malarial parasite plastid, 48 hour incubation (AID 488752). Further: on the % scale 0 is the no-effect control and ±100 the full control effect; nearly all actives have a fitted effect of over 65% in size. The method, boiled down:
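One-generation (48 h) growth assay: a decrease in luciferase signal from an integrated reporter in P. falciparum-infected red cells (0.1% parasitemia, 2% hematocrit) after compound exposure at 37 C indicates parasite inhibition.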

Experiment [26] concerns the target M-phase phosphoprotein 8 (Homo sapiens) (UniProt Q99549). Nature of the experiment: qHTS Validation Assay for Inhibitors for MPP8 Chromodomain Interactions with Methylated Histone Tails (AID 488949).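 Further: AlphaScreen signal from MPP8 chromodomain bound to biotinylated H3K9me3 peptide; top concentration of the series differs between compounds; on the % scale 0 is the no-effect control and ±100 the full control effect; nearly all actives have a fitted effect of over 55% in size.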 The method, boiled down:
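Disruption of the preformed MPP8–trimethyl-H3K9 peptide complex (both 50 nM, 30 min, RT) is measured after 30 min compound exposure, using AlphaScreen proximity beads; aurintricarboxylic acid titration serves as plate control.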

Experiment [27] has as its target Transient receptor potential cation channel subfamily V member 1 (Homo sapiens) (UniProt Q8NER1). Nature of the experiment: HTS Assay for Compounds that Act as Enhancers of the Vanilloid Receptor 1 (AID 488979). Further: 0% is about no effect. The method, boiled down:
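Calcium influx kinetics via Fluo-8 (480/520 nm) in TRPV1-expressing cells, 2000/well cultured overnight at 35.5C. Compound-alone read 3 min (agonist phase), followed by EC20 capsaicin challenge for 2 min (enhancer phase).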

For experiment [28], the target named is Thyrotropin receptor (Homo sapiens) (UniProt P16473). The experiment is described as follows: qHTS Assay for Antagonists of the Thyroid Stimulating Hormone Receptor (AID 488980). Further: 0% is about no effect. In short, it runs like this:
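Cells expressing human TSHR (HEK293) are dispensed in HBSS/HEPES containing 70 uM RO 20-1724, compound is added, then TSH at EC80 (4 nM final). Antibody in lysis buffer follows, 30 minutes at room temperature before HTRF detection.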

Experiment [29] has as its target Thyrotropin-releasing hormone receptor (Homo sapiens) (UniProt P34981). The experiment is described as follows: qHTS for Small Molecule Agonists and Allosteric Enhancers of Human TRH Receptor: Validation Screen for Agonists (AID 493127;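 active means calcium activation more than 3 SD above the typical response in the agonist read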;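 further: intracellular calcium rise by fluo-8 fluorescence before TRH EC20 addition; 0% is about no effect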). The following applies: TRH receptor agonist cell assay; at 2 µM; stronger effect = higher value. In short, it runs like this: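 Compound-evoked intracellular calcium release in fluo-8-loaded TRHR cells, read kinetically on FDSS (Ex 480/Em 530, 1 s/cycle) after 23 nL pintool transfer. Agonist phase preceded 10 nM TRH EC20 addition.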

Experiment [30] concerns the target Galactokinase (Homo sapiens) (UniProt P51570). Nature of the experiment: qHTS Validation Assay for Inhibitors of Human Galactokinase (GALK) (AID 493189). Further: 0% is about no effect. In short, it runs like this: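 Compounds were pin-transferred into ATP buffer, then GALK-galactose mix was added (final 5 nM enzyme, 100 uM galactose, 35 uM ATP). After 1 h at room temperature, remaining ATP was measured luminescently.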

Experiment [31] in a line: Validation screen for small molecules that induce DNA re-replication in SW480 colon adenocarcinoma cells (AID 504364). Further: 0% is about no effect. The method, boiled down:
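Image-based DNA content read-out: Hoechst stain 40 min, total nuclear fluorescence intensity (ex 405 nm, em 500-530 nm) after 48 h compound exposure of 250 SW480 cells/well at 37 C, 5% CO2, versus DMSO vehicle.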

In experiment [32] the target is Voltage-gated inwardly rectifying potassium channel KCNH2 (Homo sapiens) (UniProt Q12809). Nature of the experiment: qHTS Assay for Small Molecule Inhibitors of the Human hERG Channel Activity (AID 588834).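 Further: U2OS cells transduced with hERG by BacMam; top concentration of the series differs between compounds; on the % scale 0 is the no-effect control and ±100 the full control effect; lower thallium flux fluorescence means stronger hERG block; nearly all actives have a fitted effect of over 50% in size.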 The method, boiled down: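 Cells were infected with hERG-BacMam virus for 4 hrs at room temperature, grown overnight, then seeded at 2000/well. After dye loading and roughly 10 min compound treatment, thallium influx was triggered and fluorescence recorded.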

Sequence of Galactokinase (Homo sapiens) (P51570 whole entry, looked up): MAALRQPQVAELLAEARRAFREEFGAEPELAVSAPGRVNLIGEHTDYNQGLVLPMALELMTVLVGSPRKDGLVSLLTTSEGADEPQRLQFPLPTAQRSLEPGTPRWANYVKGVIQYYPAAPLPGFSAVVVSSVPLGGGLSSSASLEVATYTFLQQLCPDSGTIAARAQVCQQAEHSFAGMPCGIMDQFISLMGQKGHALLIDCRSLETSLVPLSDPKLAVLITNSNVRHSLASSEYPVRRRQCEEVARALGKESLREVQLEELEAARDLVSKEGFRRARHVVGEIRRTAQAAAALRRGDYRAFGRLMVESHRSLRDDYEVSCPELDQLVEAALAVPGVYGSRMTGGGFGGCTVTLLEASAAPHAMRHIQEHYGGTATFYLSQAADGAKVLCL
Sequence of Transient receptor potential cation channel subfamily V member 1 (Homo sapiens) (Q8NER1 whole entry, looked up): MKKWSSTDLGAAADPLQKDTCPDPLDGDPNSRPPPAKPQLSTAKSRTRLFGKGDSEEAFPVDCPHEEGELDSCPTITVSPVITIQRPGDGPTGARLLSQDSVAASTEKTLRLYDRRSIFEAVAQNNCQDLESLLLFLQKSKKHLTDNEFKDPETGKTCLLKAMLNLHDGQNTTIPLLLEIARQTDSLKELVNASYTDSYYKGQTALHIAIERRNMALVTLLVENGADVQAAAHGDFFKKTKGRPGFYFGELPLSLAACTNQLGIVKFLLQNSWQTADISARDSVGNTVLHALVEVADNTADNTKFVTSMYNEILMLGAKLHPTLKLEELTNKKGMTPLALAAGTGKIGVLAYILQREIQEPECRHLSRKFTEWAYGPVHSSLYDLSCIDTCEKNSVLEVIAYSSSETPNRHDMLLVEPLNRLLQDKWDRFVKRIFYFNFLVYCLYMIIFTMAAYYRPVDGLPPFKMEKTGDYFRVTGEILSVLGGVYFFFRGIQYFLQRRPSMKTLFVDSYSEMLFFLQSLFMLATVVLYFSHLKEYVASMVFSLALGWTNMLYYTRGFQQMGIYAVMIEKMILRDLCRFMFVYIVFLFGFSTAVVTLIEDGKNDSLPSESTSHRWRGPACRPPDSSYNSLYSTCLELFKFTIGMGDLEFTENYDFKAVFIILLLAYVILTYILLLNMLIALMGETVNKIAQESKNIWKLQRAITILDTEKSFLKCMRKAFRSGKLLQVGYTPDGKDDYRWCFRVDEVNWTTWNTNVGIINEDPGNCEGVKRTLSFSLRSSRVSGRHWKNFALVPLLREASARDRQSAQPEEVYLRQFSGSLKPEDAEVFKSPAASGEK
Sequence of Thyrotropin-releasing hormone receptor (Homo sapiens) (P34981 whole entry, looked up): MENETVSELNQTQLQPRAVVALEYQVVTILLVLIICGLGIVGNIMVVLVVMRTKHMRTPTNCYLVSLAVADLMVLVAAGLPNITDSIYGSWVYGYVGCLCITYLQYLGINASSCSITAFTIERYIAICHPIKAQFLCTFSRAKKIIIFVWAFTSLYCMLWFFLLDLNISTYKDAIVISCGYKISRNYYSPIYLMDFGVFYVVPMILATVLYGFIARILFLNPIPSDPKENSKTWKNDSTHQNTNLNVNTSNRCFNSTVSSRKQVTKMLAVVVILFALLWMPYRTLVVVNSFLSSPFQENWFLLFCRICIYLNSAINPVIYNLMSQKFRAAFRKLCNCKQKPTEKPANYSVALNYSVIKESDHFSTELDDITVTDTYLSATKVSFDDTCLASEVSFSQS
Sequence of M-phase phosphoprotein 8 (Homo sapiens) (Q99549 whole entry, looked up): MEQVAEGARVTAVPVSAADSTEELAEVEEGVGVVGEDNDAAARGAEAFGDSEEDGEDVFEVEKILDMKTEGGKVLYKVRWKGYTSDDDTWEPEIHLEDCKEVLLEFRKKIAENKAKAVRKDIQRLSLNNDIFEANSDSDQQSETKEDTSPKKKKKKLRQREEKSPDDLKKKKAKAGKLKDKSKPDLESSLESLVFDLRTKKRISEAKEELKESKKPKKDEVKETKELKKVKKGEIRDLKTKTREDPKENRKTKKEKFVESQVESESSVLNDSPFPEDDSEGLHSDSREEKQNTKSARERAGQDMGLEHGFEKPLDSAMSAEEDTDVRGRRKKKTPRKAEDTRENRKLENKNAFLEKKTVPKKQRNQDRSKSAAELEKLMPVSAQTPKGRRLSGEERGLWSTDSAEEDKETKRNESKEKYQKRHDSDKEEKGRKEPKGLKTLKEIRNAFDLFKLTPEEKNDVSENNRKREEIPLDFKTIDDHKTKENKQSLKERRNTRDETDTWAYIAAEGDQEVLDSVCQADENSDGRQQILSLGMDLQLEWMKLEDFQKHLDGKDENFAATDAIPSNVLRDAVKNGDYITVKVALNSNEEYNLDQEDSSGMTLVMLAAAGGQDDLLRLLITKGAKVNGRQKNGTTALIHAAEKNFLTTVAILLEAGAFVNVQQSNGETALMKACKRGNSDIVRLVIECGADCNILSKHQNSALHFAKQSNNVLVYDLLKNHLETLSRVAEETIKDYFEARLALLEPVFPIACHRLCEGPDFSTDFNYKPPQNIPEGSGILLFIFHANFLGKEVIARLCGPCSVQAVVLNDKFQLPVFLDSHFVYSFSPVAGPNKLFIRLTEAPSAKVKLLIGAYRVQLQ
Sequence of Cytochrome P450 2D6 (Homo sapiens) (P10635 whole entry, looked up): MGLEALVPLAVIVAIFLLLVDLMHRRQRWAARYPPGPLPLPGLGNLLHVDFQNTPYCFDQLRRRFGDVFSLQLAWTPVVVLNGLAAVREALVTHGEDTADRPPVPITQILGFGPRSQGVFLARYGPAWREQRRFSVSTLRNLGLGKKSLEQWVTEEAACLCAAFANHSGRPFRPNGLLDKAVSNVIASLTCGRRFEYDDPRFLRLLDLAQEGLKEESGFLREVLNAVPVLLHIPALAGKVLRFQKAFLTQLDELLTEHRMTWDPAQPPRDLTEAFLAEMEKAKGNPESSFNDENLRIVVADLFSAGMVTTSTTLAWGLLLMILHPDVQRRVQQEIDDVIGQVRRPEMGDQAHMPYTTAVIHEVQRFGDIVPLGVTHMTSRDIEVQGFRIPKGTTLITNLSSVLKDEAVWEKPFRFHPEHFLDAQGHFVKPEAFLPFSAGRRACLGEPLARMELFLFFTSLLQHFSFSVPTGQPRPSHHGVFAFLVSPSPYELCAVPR
Sequence of Ferritin light chain (Equus caballus) (P02791 2-175 limits assumed): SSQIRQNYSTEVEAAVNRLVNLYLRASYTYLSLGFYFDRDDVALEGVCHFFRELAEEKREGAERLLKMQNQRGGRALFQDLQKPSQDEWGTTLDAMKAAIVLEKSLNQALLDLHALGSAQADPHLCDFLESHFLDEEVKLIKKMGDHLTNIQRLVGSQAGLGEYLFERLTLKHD

On to `c1ccc(COCCCc2cnc[nH]2)cc1`, for which the Potency entry in [1] was “inactive”.
`CN(Cc1ccccc1)C(=O)[C@H](Cc1ccc2ccccc2c1)NC(=O)[C@@H]1C[C@@H](O)CN1C(=O)c1cn(C)c2ccccc12`: the Potency entry in experiment [1] is “inactive”.
For `C=C1C(=O)O[C@@H]2[C@H]3O[C@]3(C)CC/C=C(\C)CC[C@@H]12`, the Potency result in experiment [1], in experiment [2], in [3] and in [4] was “inactive” in each case. In addition, the Potency was 3.72 µM (active) in experiment [5], 2.09 µM (active) in experiment [6] and 7.01 µM (active) in experiment [7] (HiBiT). Besides, in experiment [7] (Viability, at 45.9 µM (top of the series)), the activity change, negative = inhibition is 0.032% (inactive).
Consider `CCCCCCCCCCCCCCC[C@@H](O)[C@H](CO)NC(=O)CCCCCCC`, for which, in experiment [1], the activity change, negative = inhibition is 6.97% [at 6.83 µM] (inactive).
Still for that read-out and setting: to `CCCCC/C=C\C/C=C\C/C=C\C/C=C\CCCCCC(=O)O` belongs -5.55% [at 6.83 µM] (inactive).
`NC(CCC(=O)NCS(=O)(=O)O)C(=O)O` (stereo unspecified): the compound was classed as inactive in experiment [8], in experiment [19], in [20], in [27], in experiment [28] and in experiment [30]. The compound was called inactive in experiment [31]. In addition, the activity change, negative = inhibition in experiment [9] (at 57.5 µM (top of the series)) is 1.69% (inactive). The max response in [9] (measured here: cell count channel max response) was 45.8%; in experiment [9] (measured here: lipid channel max response), 46.4%. Also, the Potency result in [10], in [11], in [12], in experiment [13], in experiment [14] and in experiment [15] was “inactive” in each case. For the same compound, the Potency result in experiment [16], in [17], in [18], in [21], in experiment [22] and in [23] was “inactive” in each case. The Potency entry in experiment [24], in [25], in experiment [26], in experiment [32], in [1] and in experiment [2] was “inactive” throughout. Further, the activation in [29] was 1.56% (inactive).

For the origin of these results see PubChem BioAssay (NCATS).
